Compound in this test: Nc1ncnc2c1ncn2[C@@H]1O[C@H](COP(=O)(O)OP(=O)(O)OP(=O)(O)O)[C@@H](O)[C@H]1O [adenosine triphosphate]
In words: NP40-soluble protein abundance relative to vehicle (solubility fold change) (ratio); higher = more soluble protein in presence of ATP. In outline: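 In three independent experiments, Jurkat crude lysate made by Dounce homogenisation was treated for 10 min at room temperature and then 3 min at 37 °C with eight concentrations ranging from 0.1 to 10 mM. It was then solubilised with 0.8% NP40 plus benzonase for 60 min at 4 °C and ultracentrifuged. The supernatant was TMT-labelled for LC-MS/MS, and each value is the fold change against the detergent-processed vehicle for the same replicate, using vsn-normalised intensities.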

± gives the standard deviation of the averaged measurements. About 6,500 targets were measured; listed, in parts, are those with the largest changes and a random draw of the rest.

Sequence of UniProt Q9H2U2 (Q9H2U2 whole entry, one chain of several): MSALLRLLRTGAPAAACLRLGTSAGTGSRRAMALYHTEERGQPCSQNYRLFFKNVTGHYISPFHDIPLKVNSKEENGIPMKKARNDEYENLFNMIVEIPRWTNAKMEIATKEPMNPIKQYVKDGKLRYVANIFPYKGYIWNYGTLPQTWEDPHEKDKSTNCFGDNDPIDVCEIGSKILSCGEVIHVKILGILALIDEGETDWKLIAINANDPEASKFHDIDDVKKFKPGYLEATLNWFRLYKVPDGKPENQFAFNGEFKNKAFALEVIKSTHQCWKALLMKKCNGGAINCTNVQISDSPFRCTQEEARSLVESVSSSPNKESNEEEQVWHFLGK
Sequence of UniProt Q8NEM7 (Q8NEM7 whole entry, one chain of several): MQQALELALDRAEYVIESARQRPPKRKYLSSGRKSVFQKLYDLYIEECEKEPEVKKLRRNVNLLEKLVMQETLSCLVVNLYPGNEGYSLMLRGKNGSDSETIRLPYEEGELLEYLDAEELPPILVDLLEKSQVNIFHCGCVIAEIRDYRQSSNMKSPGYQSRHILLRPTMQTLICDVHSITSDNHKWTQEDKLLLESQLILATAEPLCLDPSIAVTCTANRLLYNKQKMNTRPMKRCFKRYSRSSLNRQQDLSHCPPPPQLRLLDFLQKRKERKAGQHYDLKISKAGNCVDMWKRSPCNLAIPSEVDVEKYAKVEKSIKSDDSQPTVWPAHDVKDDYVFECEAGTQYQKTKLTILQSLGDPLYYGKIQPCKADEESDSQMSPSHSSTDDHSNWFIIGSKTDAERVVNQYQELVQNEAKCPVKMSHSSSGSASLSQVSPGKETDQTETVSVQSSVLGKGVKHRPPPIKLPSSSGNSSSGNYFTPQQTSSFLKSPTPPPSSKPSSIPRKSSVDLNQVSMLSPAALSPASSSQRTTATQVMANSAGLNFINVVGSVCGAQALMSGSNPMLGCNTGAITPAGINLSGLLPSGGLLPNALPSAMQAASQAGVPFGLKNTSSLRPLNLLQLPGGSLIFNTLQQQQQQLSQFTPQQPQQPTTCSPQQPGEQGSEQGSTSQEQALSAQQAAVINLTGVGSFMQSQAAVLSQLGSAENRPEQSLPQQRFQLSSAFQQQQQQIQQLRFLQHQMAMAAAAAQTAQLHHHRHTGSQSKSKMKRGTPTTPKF
Sequence of UniProt P13693 (P13693 whole entry, one chain of several): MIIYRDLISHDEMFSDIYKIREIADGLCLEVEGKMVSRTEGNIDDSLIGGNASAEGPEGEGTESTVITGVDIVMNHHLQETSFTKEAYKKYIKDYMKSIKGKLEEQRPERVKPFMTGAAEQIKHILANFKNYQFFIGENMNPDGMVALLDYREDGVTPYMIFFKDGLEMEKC
Sequence of UniProt O43678 (O43678 whole entry): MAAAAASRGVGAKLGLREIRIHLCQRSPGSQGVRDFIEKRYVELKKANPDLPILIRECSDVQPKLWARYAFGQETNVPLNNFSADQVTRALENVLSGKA
Sequence of UniProt Q14160 (Q14160 whole entry, looked up, one chain of several): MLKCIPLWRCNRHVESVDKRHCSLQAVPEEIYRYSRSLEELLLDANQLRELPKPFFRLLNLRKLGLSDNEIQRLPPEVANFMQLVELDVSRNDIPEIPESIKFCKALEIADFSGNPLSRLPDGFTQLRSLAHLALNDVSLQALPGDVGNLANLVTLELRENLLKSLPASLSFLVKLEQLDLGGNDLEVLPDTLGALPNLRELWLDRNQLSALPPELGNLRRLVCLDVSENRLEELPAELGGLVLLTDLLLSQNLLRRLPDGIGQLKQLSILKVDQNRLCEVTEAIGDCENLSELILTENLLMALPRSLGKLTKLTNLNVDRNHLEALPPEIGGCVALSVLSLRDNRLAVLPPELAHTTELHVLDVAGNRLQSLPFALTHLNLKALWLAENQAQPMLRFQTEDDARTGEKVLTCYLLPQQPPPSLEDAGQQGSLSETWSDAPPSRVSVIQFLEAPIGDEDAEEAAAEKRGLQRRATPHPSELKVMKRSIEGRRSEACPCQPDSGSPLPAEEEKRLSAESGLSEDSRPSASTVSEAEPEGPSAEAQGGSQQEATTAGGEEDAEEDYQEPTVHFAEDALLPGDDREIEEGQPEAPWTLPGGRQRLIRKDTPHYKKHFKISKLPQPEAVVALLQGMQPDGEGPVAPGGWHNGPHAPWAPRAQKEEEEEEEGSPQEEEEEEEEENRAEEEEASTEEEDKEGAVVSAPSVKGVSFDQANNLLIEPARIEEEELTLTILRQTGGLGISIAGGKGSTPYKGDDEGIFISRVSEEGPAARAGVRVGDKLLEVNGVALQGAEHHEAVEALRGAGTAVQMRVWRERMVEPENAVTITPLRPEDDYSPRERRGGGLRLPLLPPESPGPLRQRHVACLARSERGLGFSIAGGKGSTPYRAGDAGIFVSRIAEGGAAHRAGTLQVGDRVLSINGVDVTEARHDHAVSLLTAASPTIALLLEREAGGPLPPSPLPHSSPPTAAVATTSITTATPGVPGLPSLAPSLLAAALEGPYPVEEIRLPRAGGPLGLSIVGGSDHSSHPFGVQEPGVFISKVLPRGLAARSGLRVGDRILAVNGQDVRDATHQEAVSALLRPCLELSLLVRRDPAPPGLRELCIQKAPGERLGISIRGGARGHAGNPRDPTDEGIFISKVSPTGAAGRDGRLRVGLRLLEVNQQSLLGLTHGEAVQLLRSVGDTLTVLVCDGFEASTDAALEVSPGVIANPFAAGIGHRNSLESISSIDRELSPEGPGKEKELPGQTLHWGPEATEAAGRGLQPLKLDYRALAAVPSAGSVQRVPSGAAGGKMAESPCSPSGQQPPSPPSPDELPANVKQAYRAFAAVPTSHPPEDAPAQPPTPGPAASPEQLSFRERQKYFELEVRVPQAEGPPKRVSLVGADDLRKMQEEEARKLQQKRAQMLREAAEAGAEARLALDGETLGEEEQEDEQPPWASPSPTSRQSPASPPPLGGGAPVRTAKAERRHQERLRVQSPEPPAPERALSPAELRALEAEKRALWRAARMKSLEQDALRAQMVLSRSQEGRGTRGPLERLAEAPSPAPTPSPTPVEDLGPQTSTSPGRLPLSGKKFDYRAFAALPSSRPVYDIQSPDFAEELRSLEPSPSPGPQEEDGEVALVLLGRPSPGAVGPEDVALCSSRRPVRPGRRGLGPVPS
Sequence of UniProt O95232 (O95232 whole entry, one chain of several): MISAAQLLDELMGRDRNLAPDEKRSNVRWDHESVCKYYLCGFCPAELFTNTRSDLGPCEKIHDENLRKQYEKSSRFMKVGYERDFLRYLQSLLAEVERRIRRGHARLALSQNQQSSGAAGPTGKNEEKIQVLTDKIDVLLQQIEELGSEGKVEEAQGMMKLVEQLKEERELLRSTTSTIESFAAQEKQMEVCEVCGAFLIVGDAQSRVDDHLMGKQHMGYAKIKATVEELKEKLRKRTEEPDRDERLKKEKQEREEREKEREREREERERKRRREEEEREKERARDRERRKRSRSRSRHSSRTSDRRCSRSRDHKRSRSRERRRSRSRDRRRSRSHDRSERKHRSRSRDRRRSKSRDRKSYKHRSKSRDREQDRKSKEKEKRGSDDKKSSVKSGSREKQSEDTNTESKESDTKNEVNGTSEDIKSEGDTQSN
Sequence of UniProt Q96GD4 (Q96GD4 whole entry, one chain of several): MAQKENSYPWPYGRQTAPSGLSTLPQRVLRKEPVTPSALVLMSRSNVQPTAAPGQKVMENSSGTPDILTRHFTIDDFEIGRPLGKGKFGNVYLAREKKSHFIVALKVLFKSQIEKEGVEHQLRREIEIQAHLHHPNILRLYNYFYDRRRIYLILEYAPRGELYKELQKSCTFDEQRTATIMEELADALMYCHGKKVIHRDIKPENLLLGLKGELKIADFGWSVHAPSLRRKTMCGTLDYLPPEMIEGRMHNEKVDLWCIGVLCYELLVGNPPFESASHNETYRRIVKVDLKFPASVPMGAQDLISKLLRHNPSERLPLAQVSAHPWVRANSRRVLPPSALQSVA
Sequence of UniProt Q6VN20 (Q6VN20 whole entry, one chain of several): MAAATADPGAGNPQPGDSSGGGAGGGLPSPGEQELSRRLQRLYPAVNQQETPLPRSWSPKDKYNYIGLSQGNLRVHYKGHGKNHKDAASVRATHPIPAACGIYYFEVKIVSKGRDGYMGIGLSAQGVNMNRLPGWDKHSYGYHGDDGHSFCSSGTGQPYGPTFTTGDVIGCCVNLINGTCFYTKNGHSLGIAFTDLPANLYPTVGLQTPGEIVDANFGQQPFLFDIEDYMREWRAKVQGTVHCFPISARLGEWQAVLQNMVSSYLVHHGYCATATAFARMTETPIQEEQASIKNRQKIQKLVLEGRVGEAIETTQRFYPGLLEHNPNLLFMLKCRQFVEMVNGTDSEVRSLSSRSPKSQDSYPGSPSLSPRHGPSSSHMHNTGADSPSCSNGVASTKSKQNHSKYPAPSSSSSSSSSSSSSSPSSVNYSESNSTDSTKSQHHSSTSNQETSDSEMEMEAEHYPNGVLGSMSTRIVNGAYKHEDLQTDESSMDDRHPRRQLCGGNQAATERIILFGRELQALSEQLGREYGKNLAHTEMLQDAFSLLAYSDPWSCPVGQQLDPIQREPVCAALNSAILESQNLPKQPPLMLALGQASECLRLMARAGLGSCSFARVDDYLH
Sequence of UniProt O43169 (O43169 whole entry, one chain of several): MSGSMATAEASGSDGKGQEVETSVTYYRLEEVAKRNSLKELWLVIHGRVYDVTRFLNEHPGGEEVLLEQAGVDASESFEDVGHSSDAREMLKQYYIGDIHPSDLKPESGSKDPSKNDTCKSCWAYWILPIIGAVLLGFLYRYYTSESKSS
Sequence of UniProt O43809 (O43809 whole entry): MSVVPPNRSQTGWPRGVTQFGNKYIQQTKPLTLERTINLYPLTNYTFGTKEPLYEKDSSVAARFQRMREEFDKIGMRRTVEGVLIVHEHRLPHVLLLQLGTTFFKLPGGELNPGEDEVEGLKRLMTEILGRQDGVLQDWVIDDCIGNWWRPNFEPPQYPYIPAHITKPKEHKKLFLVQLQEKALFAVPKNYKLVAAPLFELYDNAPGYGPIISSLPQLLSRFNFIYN
Sequence of UniProt O15392 (O15392 whole entry): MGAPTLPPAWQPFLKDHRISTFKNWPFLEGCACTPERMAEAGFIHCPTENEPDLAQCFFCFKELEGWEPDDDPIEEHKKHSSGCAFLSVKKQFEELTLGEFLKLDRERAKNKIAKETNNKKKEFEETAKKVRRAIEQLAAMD

For PSMD12 (UniProt O00232), the NP40-soluble protein abundance is 0.938 ± 0.063 (concentration: 1mM); 0.894 ± 0.035 (concentration: 2mM); 0.863 ± 0.015 (concentration: 4mM); 0.843 ± 0.025 (concentration: 6mM); 0.898 ± 0.031 (concentration: 8mM); 0.885 ± 0.035 (concentration: 10mM).
As for K7ELH7|K7ENE2|Q8IVV7 (UniProt Q8IVV7), the NP40-soluble protein abundance runs as follows: (concentration: 1mM) 1.04 ± 0.13; (concentration: 2mM) 0.979 ± 0.11; (concentration: 4mM) 1 ± 0.032; (concentration: 6mM) 0.867 ± 0.075; (concentration: 8mM) 0.931 ± 0.094; (concentration: 10mM) 0.92918 ± 9.2e-06.
Turning to J3KTD6|Q96GD4|Q96GD4-5 (UniProt Q96GD4), the NP40-soluble protein abundance by setting is: (concentration: 1mM) 1.37 ± 0.16; (concentration: 2mM) 1.47 ± 0.18; (concentration: 4mM) 1.6 ± 0.16; (concentration: 6mM) 1.58 ± 0.25; (concentration: 8mM) 1.71 ± 0.032; (concentration: 10mM) 1.76 ± 0.072.
Turning to E9PJN1|O75676|O75676-2 (UniProt O75676), the NP40-soluble protein abundance (concentration: 1mM) is 1.36 ± 0.22; the NP40-soluble protein abundance (concentration: 2mM) turned out to be 2.6 ± 1.5; the NP40-soluble protein abundance (concentration: 4mM) is 1.34 ± 0.17; the NP40-soluble protein abundance (concentration: 6mM) came out at 1.35 ± 0.17; the NP40-soluble protein abundance (concentration: 8mM) is 1.31 ± 0.26; the NP40-soluble protein abundance (concentration: 10mM) was determined as 1.38 ± 0.13.
On to A8MXP9|P43243|P43243-2 (UniProt P43243), for which the NP40-soluble protein abundance runs as follows: (concentration: 1mM) 1.02 ± 0.042; (concentration: 2mM) 1.03 ± 0.038; (concentration: 4mM) 1 ± 0.026; (concentration: 6mM) 1.05 ± 0.039; (concentration: 8mM) 1 ± 0.029; (concentration: 10mM) 1.03 ± 0.015.
Consider UniProt O15392|O15392-2, for which the NP40-soluble protein abundance reads like this: (concentration: 1mM) 0.961 ± 0.1; (concentration: 2mM) 2.09 ± 1.6; (concentration: 4mM) 1.13 ± 0.09; (concentration: 6mM) 1.23 ± 0.031; (concentration: 8mM) 1.26 ± 0.092; (concentration: 10mM) 1.31 ± 0.16.
In the case of M0R042|P04350 (UniProt P04350), the NP40-soluble protein abundance by setting is: (concentration: 1mM) 1.01 ± 0.089; (concentration: 2mM) 0.962 ± 0.037; (concentration: 4mM) 1.02 ± 0.034; (concentration: 6mM) 0.934 ± 0.058; (concentration: 8mM) 1.02 ± 0.018; (concentration: 10mM) 0.955 ± 0.071.
For the target “A0A0G2JPP5|Q14160|Q14160-3|A0A0G2JNZ2 (UniProt Q14160)”, the NP40-soluble protein abundance runs as follows: (concentration: 1mM) 0.973 ± 0.016; (concentration: 2mM) 0.96 ± 0.02; (concentration: 4mM) 0.9694 ± 0.0075; (concentration: 6mM) 0.98 ± 0.023; (concentration: 8mM) 0.93 ± 0.021; (concentration: 10mM) 0.941 ± 0.031.
For “G3XAC1|Q9BXS9|Q9BXS9-3|Q9BXS9-7|A0A0C4DFT5|Q9BXS9-4|Q9BXS9-5 (UniProt Q9BXS9)”, the NP40-soluble protein abundance by setting is: (concentration: 1mM) 0.909 ± 0.018; (concentration: 2mM) 0.891 ± 0.037; (concentration: 4mM) 0.918 ± 0.073; (concentration: 6mM) 0.885 ± 0.022; (concentration: 8mM) 0.867 ± 0.074; (concentration: 10mM) 0.863 ± 0.071.
As for J3KPP4|O95232 (UniProt O95232), the NP40-soluble protein abundance runs as follows: (concentration: 1mM) 2.04 ± 0.11; (concentration: 2mM) 2.06 ± 0.14; (concentration: 4mM) 2.12 ± 0.1; (concentration: 6mM) 2.32 ± 0.14; (concentration: 8mM) 2.27 ± 0.13; (concentration: 10mM) 2.32 ± 0.18.
As for NDUFA2 (UniProt O43678), the NP40-soluble protein abundance reads like this: (concentration: 1mM) 0.882 ± 0.1; (concentration: 2mM) 0.874 ± 0.16; (concentration: 4mM) 0.924 ± 0.1; (concentration: 6mM) 0.985 ± 0.21; (concentration: 8mM) 0.876 ± 0.081; (concentration: 10mM) 0.835 ± 0.13.
Regarding “A0A0D9SEU5|Q6VN20|Q6VN20-3|R4GMX8 (UniProt Q6VN20)”, the NP40-soluble protein abundance came out at 0.968 ± 0.017 (concentration: 1mM); 0.944 ± 0.05 (concentration: 2mM); 0.979 ± 0.02 (concentration: 4mM); 0.996 ± 0.11 (concentration: 6mM); 0.935 ± 0.028 (concentration: 8mM); 0.951 ± 0.036 (concentration: 10mM).
Turning to UniProt A7KAX9|A7KAX9-2, the NP40-soluble protein abundance (concentration: 1mM) worked out at 0.937 ± 0.054; the NP40-soluble protein abundance (concentration: 2mM) turned out to be 0.91 ± 0.046; the NP40-soluble protein abundance (concentration: 4mM) turned out to be 0.908 ± 0.0074; the NP40-soluble protein abundance (concentration: 6mM) came out at 0.907 ± 0.024; the NP40-soluble protein abundance (concentration: 8mM) was 0.904 ± 0.04; the NP40-soluble protein abundance (concentration: 10mM) is 0.941 ± 0.018.
In the case of “A0A0B4J2C3|P13693|Q5W0H4 (UniProt P13693)”, the NP40-soluble protein abundance was 0.95 ± 0.025 (concentration: 1mM); 0.942 ± 0.021 (concentration: 2mM); 0.915 ± 0.025 (concentration: 4mM); 0.923 ± 0.05 (concentration: 6mM); 0.919 ± 0.035 (concentration: 8mM); 0.909 ± 0.048 (concentration: 10mM).
With E9PDF6|O43795 (UniProt O43795), the NP40-soluble protein abundance was found to be 2.78 ± 0.047 (concentration: 1mM); 2.71 ± 0.065 (concentration: 2mM); 2.65 ± 0.15 (concentration: 4mM); 2.65 ± 0.21 (concentration: 6mM); 2.82 ± 0.17 (concentration: 8mM); 2.67 ± 0.12 (concentration: 10mM).
Turning to “H0YM92|J3KMZ9|P01130|P01130-5|H0YMD1|P01130-4 (UniProt P01130)”, the NP40-soluble protein abundance amounted to 0.962 ± 0.026 (concentration: 1mM); 0.977 ± 0.016 (concentration: 2mM); 0.981 ± 0.023 (concentration: 4mM); 0.966 ± 0.029 (concentration: 6mM); 0.9771 ± 0.0072 (concentration: 8mM); 0.987 ± 0.016 (concentration: 10mM).
With J3QL71|Q96FV2 (UniProt Q96FV2), the NP40-soluble protein abundance was determined as 0.96 ± 0.029 (concentration: 1mM); 0.97 ± 0.011 (concentration: 2mM); 0.98 ± 0.025 (concentration: 4mM); 0.944 ± 0.019 (concentration: 6mM); 0.959 ± 0.032 (concentration: 8mM); 0.984 ± 0.015 (concentration: 10mM).
As to “A0A0U1RRK1|F6XEV2|Q9BPX6|Q9BPX6-3|Q9BPX6-2 (UniProt Q9BPX6)”, the NP40-soluble protein abundance is, setting by setting: (concentration: 1mM) 1.01 ± 0.073; (concentration: 2mM) 1.01 ± 0.045; (concentration: 4mM) 1.04 ± 0.038; (concentration: 6mM) 1.05 ± 0.067; (concentration: 8mM) 1.07 ± 0.066; (concentration: 10mM) 1.08 ± 0.058.
For A0A0C4DGB9|Q9H2U2 (UniProt Q9H2U2), the NP40-soluble protein abundance (concentration: 1mM) turned out to be 0.971 ± 0.022; the NP40-soluble protein abundance (concentration: 2mM) came to 0.97 ± 0.029; the NP40-soluble protein abundance (concentration: 4mM) was 0.953 ± 0.03; the NP40-soluble protein abundance (concentration: 6mM) is 0.93 ± 0.051; the NP40-soluble protein abundance (concentration: 8mM) turned out to be 0.952 ± 0.038; the NP40-soluble protein abundance (concentration: 10mM) was found to be 0.919 ± 0.037.
For “F6S7C4|Q8NEM7|Q8NEM7-2|Q8NEM7-3|R4GND2 (UniProt Q8NEM7)”, the NP40-soluble protein abundance was found to be 1.09 ± 0.12 (concentration: 1mM); 1.15 ± 0.1 (concentration: 2mM); 1.14 ± 0.093 (concentration: 4mM); 1.12 ± 0.13 (concentration: 6mM); 1.16 ± 0.093 (concentration: 8mM); 1.2 ± 0.11 (concentration: 10mM).
As for NUDT21 (UniProt O43809), the NP40-soluble protein abundance stood at 1.95 ± 0.11 (concentration: 1mM); 2.06 ± 0.064 (concentration: 2mM); 2.18 ± 0.1 (concentration: 4mM); 2.25 ± 0.052 (concentration: 6mM); 2.31 ± 0.1 (concentration: 8mM); 2.213 ± 0.019 (concentration: 10mM).
As for H3BUX2|J3KNF8|O43169 (UniProt O43169), the NP40-soluble protein abundance reads like this: (concentration: 1mM) 0.964 ± 0.19; (concentration: 2mM) 0.854 ± 0.08; (concentration: 4mM) 0.877 ± 0.06; (concentration: 6mM) 0.865 ± 0.077; (concentration: 8mM) 0.815 ± 0.059; (concentration: 10mM) 0.781 ± 0.084.
For the target “C9J0K6|P30626|P30626-2|P30626-3 (UniProt P30626)”, the NP40-soluble protein abundance is, setting by setting: (concentration: 1mM) 0.887 ± 0.066; (concentration: 2mM) 0.921 ± 0.078; (concentration: 4mM) 0.892 ± 0.039; (concentration: 6mM) 0.911 ± 0.072; (concentration: 8mM) 0.896 ± 0.011; (concentration: 10mM) 0.811 ± 0.12.
Consider “A8MT02|P14678|P14678-2|P14678-3 (UniProt P14678)”, for which the NP40-soluble protein abundance runs as follows: (concentration: 1mM) 1.22 ± 0.14; (concentration: 2mM) 1.34 ± 0.089; (concentration: 4mM) 1.47 ± 0.05; (concentration: 6mM) 1.7 ± 0.26; (concentration: 8mM) 1.7 ± 0.22; (concentration: 10mM) 1.63 ± 0.13.
For the target K7EK70|Q49A26 (UniProt Q49A26), the NP40-soluble protein abundance (concentration: 1mM) is 1.18 ± 0.095; the NP40-soluble protein abundance (concentration: 2mM) was 1.25 ± 0.1; the NP40-soluble protein abundance (concentration: 4mM) worked out at 1.38 ± 0.1; the NP40-soluble protein abundance (concentration: 6mM) worked out at 1.45 ± 0.083; the NP40-soluble protein abundance (concentration: 8mM) worked out at 1.57 ± 0.16; the NP40-soluble protein abundance (concentration: 10mM) came to 1.76 ± 0.081.

(Values after the supplement of paper PMC6411743.)
